Test results as given in PubChem BioAssay (Tox21).
Values joined by “and” are separate entries in the source; they are usually repeats but may differ in a detail not shown here. Identical values can stand only once. Records with an inconclusive call do not appear. Entries that show only a call come without a potency. A structure can be active in one record and inactive in another. Active and inactive are the calls of the source. Unless noted, calls come from the whole dose curve. Peptide text beside a SMILES is read from it.

What was measured:
[1] = Nuclear factor erythroid 2-related factor 2/antioxidant responsive element (Nrf2/ARE) small molecule agonists: qHTS cell viability counter screen in human keratinocytes (AID 1919968; active = well fitted curve in the direction sought with a large enough effect in the repeat runs; an effect the other way counts as inactive or inconclusive; note: nearly all actives have a fitted effect of over 55% in size; note: potency is the fitted concentration of half-maximal effect)
Outline: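 HaCaT ARE reporter line, 1,500 cells/well; 5 h settle, 37 C/5% CO2; cpd in DMSO pinned; 23 h exposure; CellTiter-Fluor, 1 h; fluorescence.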

[2] = Nuclear factor erythroid 2-related factor 2/antioxidant responsive element (Nrf2/ARE) small molecule agonists: luciferase reporter gene qHTS assay in human keratinocytes (AID 1919969); note: nearly all actives have a fitted effect of over 35% in size; note: potency is the fitted concentration of half-maximal effect
[3] = target: Gonadotropin-releasing hormone receptor (Homo sapiens) (UniProt P30968); assay: Human gonadotropin-releasing hormone receptor (GnRHR) small molecule agonists, calcium flux assay in GnRHR-HEK293 cells (AID 1920063); note: nearly all actives have a fitted effect of over 35% in size
Outline: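 GnRHR-HEK293, 1500 cells/well, 18 h 37 C/5% CO2; Ca dye 1 h 37 C; cpd pinned (DMSO), agonist mode; kinetic FL 480/540, 3 min, 1 s reads; 15 conc, n=3.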

[4] = target: KiSS-1 receptor (Homo sapiens) (UniProt Q969F8); assay: Human kisspeptin (KISS1R) small molecule agonists, calcium flux assay in KISS1R-HEK293 cells (AID 1920064; active = well fitted curve in the direction sought with a large enough effect in the repeat runs; an effect the other way counts as inactive or inconclusive)
Outline: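 Stable human KISS1R HEK293 line; 18 h plating, 37 C/5% CO2; calcium dye 1 h 37 C; compound pin transfer; kinetic fluorescence Ex/Em 480/540, 3 min.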

[5] = G protein-coupled receptor (GPCR) small molecule agonists, calcium flux assay: HEK293 wild type cell line counter screen (AID 1920065)
Outline: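 Kinetic fluorescence at Ex/Em 480/540, recorded every second over 3 min, served as the read-out after compound addition. Each compound was tested at 15 concentrations in triplicate on cells pre-loaded with calcium dye for 1 h.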

[6] = p53 small molecule agonists, cell-based qHTS assay with human liver microsomes (AID 1963577);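 note: p53 response element beta-lactamase reporter cells with liver microsomes plus NADPH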
Outline: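 p53RE-bla cells; 5 h settle, 37 C/5% CO2; cpd + HLM 0.5 mg/mL + NADPH 0.5 mg/mL (final); 16 h 37 C; LiveBLAzer 2 h RT dark; fluorescence readout.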

[7] = p53 small molecule agonists, cell-based qHTS assay with human liver microsomes: qHTS cell viability counter screen (AID 1963579); note: nearly all actives have a fitted effect of over 45% in size; note: potency is the fitted concentration of half-maximal effect
Outline: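 Luminescent CellTiter-Glo read-out, 30 min at room temperature, gauged cytotoxicity in p53RE-bla cells exposed 16 h at 37 C to DMSO-dissolved compounds with metabolic activation by human liver microsomes and NADPH, each 0.5 mg/mL final.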

[8] = p53 small molecule agonists, cell-based qHTS assay with rat liver microsomes: qHTS cell viability counter screen (AID 1963580); note: nearly all actives have a fitted effect of over 45% in size
Outline: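 p53RE-bla HCT-116 cells were exposed 16 h at 37 C to compounds with rat liver microsomes (0.5 mg/mL) and NADPH (0.5 mg/mL). Viability was measured in the same wells as ATP content by CellTiter-Glo luminescence.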

[9] = p53 small molecule agonists, cell-based qHTS assay: qHTS cell viability counter screen (AID 1963581); note: nearly all actives have a fitted effect of over 45% in size; note: potency is the fitted concentration of half-maximal effect
Outline: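 HCT-116 p53RE-bla cells, 4,000/well, plated 5 h before compound pin transfer; 16 h at 37 C; bla substrate 2 h RT; then CellTiter-Glo, 30 min RT, luminescence.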

[10] = p53 small molecule agonists, cell-based qHTS assay (AID 1963582; active = well fitted activation curve with a large enough effect in the signal ratio in the repeat runs, not every such curve was filed as active; the % refers to the signal ratio; note: potency is the fitted concentration of half-maximal effect)
Outline: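 Reporter line: p53RE-bla. Pre-incubation 5 h, 37 C, 5% CO2; compound (DMSO, pin tool) 16 h, 37 C; B/G FRET substrate 2 h RT; fluorescence intensity read.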

[11] = target: 5-hydroxytryptamine receptor 2A (Homo sapiens) (UniProt P28223); assay: 5-hydroxytryptamine receptor 2A (HTR2A) small molecule antagonists, cell-based qHTS assay (AID 1963586); note: nearly all actives have a fitted effect of over 45% in size
Outline: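 Antagonist-mode intracellular calcium assay: DOI (4 nM) added after 5 min compound pre-incubation at room temperature to dye-loaded HTR2A-CHO cells. Fluorescence followed for 3 min, sampled every second.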

[12] = target: 5-hydroxytryptamine receptor 2A (Homo sapiens) (UniProt P28223); assay: 5-hydroxytryptamine receptor 2A (HTR2A) small molecule agonists, cell-based qHTS assay (AID 1963587); note: nearly all actives have a fitted effect of over 30% in size
Outline: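 CHO cells stably expressing human HTR2A, plated 18 h, loaded with calcium dye 1 h at 37 C. Agonist mode: compounds added and intracellular calcium fluorescence recorded kinetically for 2 min at 1 sec intervals.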

[13] = target: Muscarinic acetylcholine receptor M1 (Homo sapiens) (UniProt P11229); assay: Cholinergic receptor muscarinic 1 (CHRM1) small molecule antagonists, cell-based qHTS assay (AID 1963588); note: nearly all actives have a fitted effect of over 40% in size; note: potency is the fitted concentration of half-maximal effect
Outline: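 CHRM1-CHO calcium-flux assay, antagonist mode. Cells were seeded 18 h, dye-loaded 1 h at 37 C and given compound for 5 min at RT, then acetylcholine was added at 50nM. FDSS fluorescence was read 3 min; 15 concentrations, three runs.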

[14] = target: Muscarinic acetylcholine receptor M1 (Homo sapiens) (UniProt P11229); assay: Cholinergic receptor muscarinic 1 (CHRM1) small molecule agonists, cell-based qHTS assay (AID 1963589); note: nearly all actives have a fitted effect of over 35% in size
Outline: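 Human M1 in stable CHO line; 18 h plating, 1 h dye load 37 C; cpd added (agonist mode); Ca2+ fluorescence kinetic read, 1 s intervals; 15 conc, 3 runs.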

[15] = cAMP Responsive Elements (CRE) small molecule agonists, cell-based qHTS assay (AID 1963590)
Outline: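 HEK 293T CRE-bla, 2,000 cells/well, 18 h preincubation 37 C/5% CO2; cpds (DMSO) pinned, 3 h; LiveBLAzer B/G FRET substrate, 2 h RT.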

[16] = cAMP Responsive Elements (CRE) small molecule antagonists, cell-based qHTS assay (AID 1963591; active = well fitted inhibition curve with a large enough effect in the signal ratio in the repeat runs, not every such curve was filed as active; the % refers to the signal ratio)
Outline: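 Beta-lactamase reporter read by FRET substrate (LiveBLAzer B/G) after 2 h at room temperature. CRE-bla HEK293T cells had received compound plus 0.25 uM (final) NKH477 for 3 h at 37 °C.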

[17] = target: Beta-2 adrenergic receptor (Homo sapiens) (UniProt P07550); assay: Adrenergic beta2 receptor (ADRB2) small molecule antagonists, cell-based qHTS assay (AID 1963592); note: series mostly up to about 92 µM; nearly all actives have a fitted effect of over 50% in size
Outline: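 Cells (CHO, stable ADRB2 overexpression) incubated 18-20hr at 37C; compounds added from DMSO; agonist mix (1nM isoproterenol, 100uM IBMX, 25uM Ro-20-1724) added; 0.5hr RT; d2-cAMP and anti-cAMP-cryptate added; 1hr RT; 665/615 nm read.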

[18] = target: Beta-2 adrenergic receptor (Homo sapiens) (UniProt P07550); assay: Adrenergic beta2 receptor (ADRB2) small molecule agonists, cell-based qHTS assay (AID 1963593);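 note: CHO cells stably overexpressing human ADRB2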
Outline: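 CHO cells stably over-expressing ADRB2 were plated overnight at 37C, then dosed with compounds plus a stimulation mix containing 100uM IBMX and 25uM Ro-20-1724 for 0.5hr at room temperature. cAMP was measured by HTRF competition, 1hr.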

[19] = target: D(2) dopamine receptor (Homo sapiens) (UniProt P14416); assay: Dopamine D2 receptor (DRD2) small molecule agonists, cell-based qHTS assay (AID 1963594); note: nearly all actives have a fitted effect of over 35% in size
Outline: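 HEK293 cells stably expressing human DRD2, pre-treated with PDE inhibitor Ro20-1724 (0.1 mM final) and compound 10 min at room temperature, then stimulated with NKH477 (200nM […]) for 30 min. cAMP read by HTRF (665/620 nm).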

[20] = target: D(2) dopamine receptor (Homo sapiens) (UniProt P14416); assay: Dopamine D2 receptor (DRD2) small molecule antagonists, cell-based qHTS assay (AID 1963595; active = well fitted inhibition curve with a large enough effect in the signal ratio in the repeat runs, with a control signal flat; the % refers to the signal ratio)
Outline: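 Cells were plated and grown for 24 h at 37 °C. Ro20-1724 (0.1 mM final) went in first, then compound for 10 min. NKH477 (200 nM) with quinpirole (12 nM) followed for 30 min at RT, then HTRF detection reagents for 1 h.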

Sequence of KiSS-1 receptor (Homo sapiens) (Q969F8 whole entry, looked up): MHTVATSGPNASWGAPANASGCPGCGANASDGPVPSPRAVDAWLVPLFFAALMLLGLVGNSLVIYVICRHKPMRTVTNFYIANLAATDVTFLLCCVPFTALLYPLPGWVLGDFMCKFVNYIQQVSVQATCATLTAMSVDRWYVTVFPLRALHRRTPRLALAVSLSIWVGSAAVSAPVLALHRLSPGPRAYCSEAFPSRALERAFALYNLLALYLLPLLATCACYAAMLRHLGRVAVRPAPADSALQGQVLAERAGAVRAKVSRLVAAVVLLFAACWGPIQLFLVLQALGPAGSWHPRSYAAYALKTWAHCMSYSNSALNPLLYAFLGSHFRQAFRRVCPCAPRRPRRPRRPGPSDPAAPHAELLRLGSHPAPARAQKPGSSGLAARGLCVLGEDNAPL
Sequence of Gonadotropin-releasing hormone receptor (Homo sapiens) (P30968 whole entry, looked up): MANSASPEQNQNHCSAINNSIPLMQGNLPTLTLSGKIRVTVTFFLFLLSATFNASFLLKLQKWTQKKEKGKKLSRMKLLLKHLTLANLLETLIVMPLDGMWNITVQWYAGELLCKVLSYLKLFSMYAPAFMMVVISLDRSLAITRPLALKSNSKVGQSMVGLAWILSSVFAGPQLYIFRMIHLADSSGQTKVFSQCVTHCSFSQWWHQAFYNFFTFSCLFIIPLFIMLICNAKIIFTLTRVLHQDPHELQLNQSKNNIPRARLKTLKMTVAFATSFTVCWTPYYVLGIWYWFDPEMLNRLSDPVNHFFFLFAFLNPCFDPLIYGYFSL
Sequence of Muscarinic acetylcholine receptor M1 (Homo sapiens) (P11229 whole entry, looked up): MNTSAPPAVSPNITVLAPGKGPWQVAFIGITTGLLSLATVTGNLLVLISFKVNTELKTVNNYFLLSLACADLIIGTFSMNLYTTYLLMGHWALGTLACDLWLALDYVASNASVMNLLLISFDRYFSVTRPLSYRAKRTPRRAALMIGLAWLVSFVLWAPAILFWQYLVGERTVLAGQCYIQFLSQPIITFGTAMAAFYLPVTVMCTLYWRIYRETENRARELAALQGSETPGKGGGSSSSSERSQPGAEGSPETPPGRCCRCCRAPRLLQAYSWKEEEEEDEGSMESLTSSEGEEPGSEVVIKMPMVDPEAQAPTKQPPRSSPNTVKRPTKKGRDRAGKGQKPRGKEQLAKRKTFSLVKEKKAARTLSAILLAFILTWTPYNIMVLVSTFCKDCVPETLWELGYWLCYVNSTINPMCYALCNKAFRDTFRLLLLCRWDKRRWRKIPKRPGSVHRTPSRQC
Sequence of D(2) dopamine receptor (Homo sapiens) (P14416 whole entry, looked up): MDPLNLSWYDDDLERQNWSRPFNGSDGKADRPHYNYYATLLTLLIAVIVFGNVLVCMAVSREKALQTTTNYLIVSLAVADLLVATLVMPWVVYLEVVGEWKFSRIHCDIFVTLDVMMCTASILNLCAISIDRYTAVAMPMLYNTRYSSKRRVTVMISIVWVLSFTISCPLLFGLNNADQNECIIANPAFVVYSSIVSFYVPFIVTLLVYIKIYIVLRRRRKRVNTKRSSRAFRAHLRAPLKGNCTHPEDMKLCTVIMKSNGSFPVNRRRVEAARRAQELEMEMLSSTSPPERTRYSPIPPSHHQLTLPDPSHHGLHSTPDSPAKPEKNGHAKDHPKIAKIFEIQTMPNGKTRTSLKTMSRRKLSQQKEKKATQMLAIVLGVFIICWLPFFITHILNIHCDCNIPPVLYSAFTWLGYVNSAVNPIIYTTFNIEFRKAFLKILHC
Sequence of 5-hydroxytryptamine receptor 2A (Homo sapiens) (P28223 whole entry, looked up): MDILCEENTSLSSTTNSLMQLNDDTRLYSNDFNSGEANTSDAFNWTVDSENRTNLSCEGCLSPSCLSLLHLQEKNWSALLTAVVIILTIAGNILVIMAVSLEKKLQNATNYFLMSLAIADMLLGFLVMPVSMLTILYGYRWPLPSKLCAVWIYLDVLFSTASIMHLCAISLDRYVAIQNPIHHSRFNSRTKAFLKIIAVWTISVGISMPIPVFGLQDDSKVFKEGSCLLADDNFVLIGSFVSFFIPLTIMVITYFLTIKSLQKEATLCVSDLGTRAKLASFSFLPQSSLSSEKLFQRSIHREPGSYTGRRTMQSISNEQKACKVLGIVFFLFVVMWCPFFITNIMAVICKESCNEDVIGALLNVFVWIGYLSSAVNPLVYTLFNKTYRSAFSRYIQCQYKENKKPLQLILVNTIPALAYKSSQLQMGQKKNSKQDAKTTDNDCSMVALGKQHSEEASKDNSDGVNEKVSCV
Sequence of Beta-2 adrenergic receptor (Homo sapiens) (P07550 whole entry, looked up): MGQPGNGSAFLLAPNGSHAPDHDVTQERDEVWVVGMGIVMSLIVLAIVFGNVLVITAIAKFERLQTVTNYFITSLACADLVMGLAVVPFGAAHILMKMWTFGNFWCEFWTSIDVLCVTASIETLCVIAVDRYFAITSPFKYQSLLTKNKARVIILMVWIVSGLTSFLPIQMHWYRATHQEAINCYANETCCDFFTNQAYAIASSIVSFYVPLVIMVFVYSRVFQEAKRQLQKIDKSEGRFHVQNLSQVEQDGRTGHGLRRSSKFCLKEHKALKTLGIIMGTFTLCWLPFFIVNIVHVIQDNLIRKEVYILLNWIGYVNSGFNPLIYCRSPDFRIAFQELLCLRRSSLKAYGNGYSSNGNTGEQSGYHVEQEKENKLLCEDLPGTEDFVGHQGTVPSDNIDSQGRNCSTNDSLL

Compound	Potency [1]	Potency [2]	Potency [3]	Potency [4]	Potency [5]	Potency [6]	Potency [7]	Potency [8]	Potency [9]	Potency [10]	Potency [11]	Potency [12]	Potency [13]	Potency [14]	Potency [15]	Potency [16]	Potency [17]	Potency [18]	Potency [19]	Potency [20]
COC(=O)[C@H](Cc1ccccc1)NC(=O)[C@@H](N)CC(=O)O (H-Asp-Phe-OMe)	inactive	inactive	inactive	inactive	inactive	inactive	inactive	inactive	inactive	inactive	inactive	inactive	inactive	inactive	inactive	inactive	inactive	inactive	inactive	inactive
Nc1ccc2c(O)cc(S(=O)(=O)O)cc2c1	inactive	inactive	inactive	inactive	inactive	inactive	inactive	inactive	inactive	12.9 µM (active) and 16.2 µM (active)	inactive	inactive	inactive	inactive		inactive			inactive	inactive
Cc1ccccc1C(OCCN(C)C)c1ccccc1 (stereo not drawn)	inactive	inactive	inactive	inactive	inactive	inactive	inactive	inactive							inactive	inactive	inactive		inactive	inactive
COc1cc([C@H]2Oc3cc([C@H]4Oc5cc(O)cc(O)c5C(=O)[C@@H]4O)ccc3O[C@@H]2CO)ccc1O	inactive	inactive	inactive	inactive	inactive	inactive	inactive	inactive	inactive	inactive	inactive	inactive	inactive	inactive			inactive			inactive
Oc1c(Cl)cc(Cl)c(Cl)c1Cl	inactive	inactive	inactive	inactive	inactive	inactive	inactive	inactive	inactive			inactive	inactive	inactive		inactive	inactive		inactive	inactive
O=C(c1ccccc1)c1ccc(O)c(O)c1O	inactive	inactive	inactive	inactive	inactive	inactive	inactive	inactive	inactive		inactive		inactive	inactive	inactive	inactive	inactive	inactive	inactive	
CC(CCl)OP(=O)(OC(C)CCl)OC(C)CCl (stereo not drawn)	inactive	inactive	inactive	inactive	inactive	inactive	inactive	inactive	inactive	inactive	inactive	inactive	inactive	inactive	inactive	inactive	inactive		inactive	inactive
Cc1cc(=O)oc2cc(O)ccc12	inactive	inactive	inactive	inactive	inactive	inactive	inactive	inactive	inactive	inactive	inactive	inactive	inactive		inactive		inactive	inactive	inactive	inactive
CC(C)OC(=O)COc1ccc(Cl)cc1Cl	inactive	inactive	inactive	inactive	inactive	inactive	inactive	inactive	inactive	inactive	inactive	inactive	inactive	inactive			inactive		inactive	inactive
CCCN(CCC)S(=O)(=O)c1ccc(C(=O)O)cc1	inactive	inactive	inactive	inactive	inactive	inactive	inactive		inactive	inactive					inactive	inactive			inactive	inactive
CCCCCCC=O	inactive	inactive	inactive	inactive	inactive	inactive	inactive	inactive	inactive	inactive	inactive	inactive	inactive	inactive		inactive	inactive	inactive	inactive	inactive
CC1(C)NC(=O)N(c2ccc([N+](=O)[O-])c(C(F)(F)F)c2)C1=O	inactive	inactive	inactive	inactive	inactive	inactive	inactive	inactive	inactive		inactive	inactive	inactive	inactive	inactive	inactive	inactive	inactive	inactive	inactive
CN(C)c1ccc(C(=C2C=CC(=[N+](C)C)C=C2)c2ccccc2)cc1	4.33 µM (active) and 6.68 µM (active)	1220 nM (active)	inactive	inactive	inactive	inactive	14.5 µM (active) [middle of 4 runs]		4.08 µM (active) and 3.97 µM (active)		inactive		4.72 µM (active) and inactive and 18.3 µM (active)	inactive			inactive			
C=C(C#N)C(=O)OCC	inactive	inactive and 68.6 µM (active)	inactive	inactive	inactive	inactive	inactive	inactive	inactive	inactive		inactive	inactive		inactive	inactive		inactive	inactive	inactive
C=CC(=O)OCCC(=O)O	inactive	inactive	inactive	inactive	inactive	inactive	inactive	inactive	inactive		inactive	inactive	inactive	inactive	inactive		inactive	inactive	inactive	inactive
O=C(Cl)c1c(Cl)c(Cl)c(C(=O)Cl)c(Cl)c1Cl	inactive	inactive	inactive	inactive	inactive	inactive	inactive	inactive	inactive		inactive	inactive	inactive	inactive			inactive	inactive	inactive	inactive
